Source: PubChem BioAssay AID1246 (Columbia University Molecular Screening Center, 2008)
Screen size: about 120,000 compounds; about 840 (0.7%) were called active. This is one part of a sample in which actives are shown more often than they occur. Unmarked numbers belong to inactive results.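 The calls were made as follows: active = inhibition above the batch mean plus 3 SD, and confirmed as a hit on visual image review (cut at about 43% in these data); inconclusive = passes the inhibition cutoff but fails visual image review; inactive = the rest.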

Experiment: E-selectin induction blockers in HUVEC – imaging, immunofluorescence, high content, primary screen (AID 1246);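 also: 0% = TNF-stimulated DMSO wells and 100% = unstimulated control wells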
Details: HUVEC TNFa-induced E-selectin immunofluorescence, at 2 µM, stronger effect = higher value

SMILES	inhibition
COCCN(C(=O)CCC(=O)Nc1nccs1)C(C(=O)NC(C)(C)C)c1ccc(Cl)cc1 (stereo not drawn)	19.2%
O=C1/C(=C\c2ccccc2Cl)SC(=S)N1CCC(=O)N1CCCc2ccccc21	-3.4%
N/C(Cc1ccc([N+](=O)[O-])cc1)=N\OC(=O)COc1ccc2ccccc2c1	62.5% (active)
CN(C)S(=O)(=O)c1cc(NC(=O)CN2C(=O)NC3(CCCc4ccccc43)C2=O)ccc1Cl (stereo not drawn)	67.1% (active)
Brc1cc(/C=N/n2cnnc2)oc1Br	-13.4%
CCOC(=O)N1CCN(C(=O)CSc2nc(C)nc3c2c(=O)n(C)c(=O)n3C)CC1	-25%
CCOC(=O)c1c(NC(=O)CSc2nnc(CNc3ccc(C)cc3C)o2)sc(C)c1C	74.5% (active)
O=C(O)CCCCOn1ccnc1	2.16%
Cn1c(SCC(=O)N2CCCc3ccccc32)nc2ccccc2c1=O	-1.81%
CCOC(=O)c1c(-c2ccc(C)cc2C)csc1NC(=O)CSc1nnnn1C	-25.1%
CCOC(=O)C(C)n1cnc2sc(C)c(C)c2c1=O (stereo not drawn)	23.1%
COc1cc(C=O)c(Br)cc1OCC(=O)NCc1ccccc1	-19%
CCOC(=O)COc1ccc([N+](=O)[O-])cc1	7.8%
COc1ccc(-n2nnnc2SCc2nc(N)nc(N3CCOCC3)n2)cc1	61.2% (active)
COc1ccc(C(=O)Nc2ccc(S(=O)(=O)NC(C)C)cc2)cc1	-8.02%
COc1ccccc1CCNC(=O)c1cnccn1	70.2% (active)
Cc1cccc(C(=O)NNC(=O)c2cccc([N+](=O)[O-])c2)c1	-0.72%
Cc1cc(OC(=O)c2ccccc2)c([N+](=O)[O-])c(=O)[nH]1	-11.2%
O=C(Nn1cnc2ccccc2c1=O)c1ccc([N+](=O)[O-])cc1Cl	-17%
COc1cccc(OCC(=O)NNC(=O)c2cnccn2)c1	-0.48%
Cc1cc(C)cc(OCC(=O)Nc2ccc(S(=O)(=O)Nc3ccccn3)cc2)c1	-36.2%

SMILES	inhibition
Clc1ccc(CN2CCN(/N=C/c3cccnc3)CC2)cc1	-6.01%
CC(C)C(c1nnnn1Cc1ccccc1)N1CCC(C(N)=O)CC1 (stereo not drawn)	100% (active)
CN1CCN(c2ccc(NC(=O)COc3ccc(Cl)cc3Cl)cc2)CC1	3.16%
CC(C)C(c1nnnn1CCc1ccccc1)N1CCN(C(=O)c2ccco2)CC1 (stereo not drawn)	20.3%
CC(=O)C1(C)N(O)C(C)(C)C(c2cccs2)=[N+]1[O-] (stereo not drawn)	-15.7%
Cc1cc(C)n2nc(SCC(N)=O)nc2n1	-29.9%
CN1CCN(CCCCOc2ccccc2-c2ccccc2)CC1	-23.6%
CCn1c(SC)nc(O)c(C(c2ccc(OC)c(O)c2)c2c(O)nc(SC)n(CC)c2=O)c1=O	-24.8%
O=C(Oc1cccc(N2C(=O)C3C4c5ccccc5C(c5ccccc54)C3C2=O)c1)c1ccco1 (stereo not drawn)	13.7%
CCOC(=O)c1sc(NC(=O)CSc2nnc(-c3ccco3)o2)c(C(=O)OCC)c1C	-40.2%
COc1cccc(CNC(=O)c2n[nH]c3ccccc23)c1	21.4%
CCCCC(CC)CNC(=O)C(=O)C1C(=O)Nc2ccccc21 (stereo not drawn)	-10.1%
N#CC1=C(N)Oc2[nH]c(=S)[nH]c(=O)c2C12C(=O)Nc1ccccc12 (stereo not drawn)	-26.7%
COc1ccc(CN2CCNC(=O)C2CC(=O)N(C)Cc2ccccn2)cc1OC (stereo not drawn)	-8.81%
Cc1cc(C)c(C#N)c(SCC(=O)Nc2ccccc2)n1	-29.3%
Cc1ccc(S(=O)(=O)N(C)C)cc1NC(=O)c1ccccc1Br	21.2%
C/C=N/NC(=O)CCCC(=O)N/N=C/C	-10.5%
Cc1ccc(NC(=O)c2oc3ccccc3c2C)c([N+](=O)[O-])c1	7.01%
COCCNC(=O)/C(C#N)=C/c1nc(N(C)C)n(-c2ccc(F)cc2)c1Cl	6.3%
Cn1nc(-c2ccccc2)c(CO)c1Sc1ccccc1	-21.3%
Cc1ccc(C(=O)N/C(=C\c2cccs2)C(=O)NCCc2ccccn2)cc1C	-0.32%

SMILES	inhibition
Cc1cc(C)n2nc(C(=O)N(C)C(c3ccccc3)c3ccccc3)nc2n1	45.1% (active)
CCC(C)CN1CCC(CO)(Cc2ccccc2Cl)CC1 (stereo not drawn)	-16.5%
CCN(CC)Cc1cc(C(C)=O)ccc1O	47.5% (active)
O=S(=O)(NCCNS(=O)(=O)c1ccccc1)c1ccccc1	-9.47%
CCCCSc1nnc(-c2ccc(NC(=O)CC)cc2)n1C	1.71%
COc1ccc(NC(=O)CCNS(=O)(=O)c2ccc3c(c2)c(=O)n(C)c(=O)n3C)cc1OC	-38.9%
Cc1cc(Cl)ccc1N1C(=O)CC(SCCC(=O)O)C1=O (stereo not drawn)	-14%
CCCC(C)C(=O)NCc1ccncc1 (stereo not drawn)	0.76%
CSc1nc(C)cc(SC(C(C)=O)C(=O)Nc2ccccc2)n1 (stereo not drawn)	-11.9%
CN(C)CC(C)(C)CNC(=O)c1cc(Br)cc(Br)c1O	0.11%
O=C(N/N=C/c1cc2c(cc1Br)OCO2)C1COc2ccccc2O1 (stereo not drawn)	-17.4%
O=C(Cn1nnc2ccccc2c1=O)NCc1ccc(Cl)cc1	-24.9%
O=C(CCCN1C(=O)c2cccc3cccc(c23)C1=O)N1CCN(Cc2ccc3c(c2)OCO3)CC1	-25.6%
CC(=O)Oc1cccc(N2C(=O)CC(Nc3ccc(N4CCOCC4)cc3)C2=O)c1 (stereo not drawn)	-16.6%
Cn1cc(-c2ccccc2)cc(C#N)c1=O	3.87%
COc1ccc(Cn2c(=O)cc(C)[nH]c2=S)cc1	5.51%
O=C(CSc1nnc(-c2ccco2)n1Cc1ccccc1)NC(=O)NCc1ccco1	-1.5%
O=[n+]1c2c(n([O-])c3cc(Br)ccc31)CCC2	8.3%
COc1ccc(Cc2nnc(NC(=O)Cc3cccs3)s2)cc1	83.6% (active)
Cc1cnc(C(=O)OCC(=O)NCCCc2ccccc2)cn1	-18.2%
Cc1c(Br)c([N+](=O)[O-])nn1CC(=O)N1CCN(Cc2ccccc2)CC1	8.51%
